Measurements from the supplement of paper PMC8371130.
Where a name gives a salt, the structure may show the parent alone.

Test system: HL-1
Test: relative cell viability (CellTiter-Glo) vs DMSO control (% of DMSO control); higher = more viable cells
Method in brief: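 HL-1 mouse atrial cardiomyocytes were plated in 384-well plates at 1000 cells per well together with compounds at 40, 200, 1000 or 5000 nM in 0.01% DMSO. One day later, cells went to a hypoxic workstation (1% O2) for 48 h, then were reoxygenated for 24 h in a normal incubator, or stayed in normoxia for the same time. Cell viability was read by CellTiter-Glo luminescence and normalised to vehicle-treated control cells.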

[1] = oxygen condition: hypoxia 48 h (1% O2) + reoxygenation 24 h, 40 nM
[2] = oxygen condition: hypoxia 48 h (1% O2) + reoxygenation 24 h, 200 nM
[3] = oxygen condition: hypoxia 48 h (1% O2) + reoxygenation 24 h, 1000 nM
[4] = oxygen condition: hypoxia 48 h (1% O2) + reoxygenation 24 h, 5000 nM
[5] = oxygen condition: normoxia 72 h, 40 nM
[6] = oxygen condition: normoxia 72 h, 200 nM
[7] = oxygen condition: normoxia 72 h, 1000 nM
[8] = oxygen condition: normoxia 72 h, 5000 nM

Row | SMILES | relative cell viability [1] | relative cell viability [2] | relative cell viability [3] | relative cell viability [4] | relative cell viability [5] | relative cell viability [6] | relative cell viability [7] | relative cell viability [8]
1 | C=C(c1ccc(C(=O)O)cc1)c1cc2c(cc1C)C(C)(C)CCC2(C)C [Bexarotene] | 103 | 102 | 109 | 107 | 106 | 107 | 107 | 95.4
2 | Cc1cccc(C)c1OCC(C)N (configuration not stated) [Mexiletine HCl] | 108 | 105 | 104 | 121 | 103 | 105 | 107 | 123
3 | Cc1ccc(NC(=O)c2ccc(CN3CCN(C)CC3)cc2)cc1Nc1nccc(-c2cccnc2)n1 [Imatinib Mesylate] | 121 | 117 | 136 | 111 | 122 | 146 | 156 | 117
4 | Nc1cc(C(Cl)=C(Cl)Cl)c(S(N)(=O)=O)cc1S(N)(=O)=O [Clorsulon] | 109 | 105 | 107 | 113 | 110 | 115 | 116 | 110
5 | c1cnc2cc3c(cc2n1)[C@@H]1CNC[C@H]3C1 [Varenicline tartrate] | 106 | 105 | 110 | 106 | 106 | 102 | 112 | 97.8
6 | O=C(O)Cc1ccccc1Nc1c(Cl)cccc1Cl [Diclofenac Diethylamine] | 103 | 107 | 105 | 113 | 110 | 115 | 120 | 113
7 | CC[C@@H]1C(=O)OC[C@@H]1Cc1cncn1C [Pilocarpine HCl] | 104 | 111 | 105 | 110 | 115 | 104 | 106 | 119
8 | CC=CC1=C(C(=O)O)N2C(=O)[C@@H](NC(=O)[C@H](N)c3ccc(O)cc3)[C@H]2SC1 [Cefprozil hydrate] | 95.4 | 104 | 105 | 104 | 102 | 103 | 100 | 107
9 | CCCCOc1ccc(OCCCN2CCOCC2)cc1 [Pramoxine HCl] | 106 | 110 | 110 | 118 | 110 | 107 | 97.5 | 119
10 | Oc1ncnc2[nH]ncc12 [Allopurinol] | 114 | 108 | 106 | 109 | 105 | 103 | 106 | 110
11 | CC[C@H]1OC(=O)[C@H](C)[C@@H](O[C@H]2C[C@@](C)(OC)[C@@H](O)[C@H](C)O2)[C@H](C)[C@@H](O[C@@H]2O[C@H](C)C[C@H](N(C)C)[C@H]2O)[C@](C)(O)C[C@@H](C)CN(C)[C@H](C)[C@@H](O)[C@]1(C)O [Azithromycin] | 109 | 103 | 99.3 | 59.1 | 105 | 96.2 | 102 | 41.1
12 | CCCc1ncc(C[n+]2ccccc2C)c(N)n1 [Amprolium HCl] | 104 | 104 | 108 | 110 | 97.4 | 104 | 110 | 100
13 | O=c1[nH]cc(F)c(=O)[nH]1 [Adrucil] | 110 | 94.1 | 52.9 | 18.6 | 96.6 | 81.2 | 42.9 | 15.4
14 | Cc1ccc(C(=O)C(C)CN2CCCCC2)cc1 (configuration not stated) [Tolperisone HCl] | 107 | 107 | 109 | 108 | 107 | 114 | 81.5 | 111
15 | CCCCC1=NC2(CCCC2)C(=O)N1Cc1ccc(-c2ccccc2-c2nnn[nH]2)cc1 [Irbesartan] | 103 | 102 | 107 | 108 | 107 | 105 | 102 | 107
16 | C[N+]1(C)CCC(=C(c2ccccc2)c2ccccc2)CC1 [Diphemanil methylsulfate] | 104 | 100 | 104 | 104 | 102 | 104 | 106 | 100
17 | Cc1c(OCC(F)(F)F)ccnc1C[S@@+]([O-])c1nc2ccccc2[nH]1 [Dexlansoprazole] | 105 | 101 | 107 | 105 | 101 | 97.7 | 104 | 91.9
18 | Cc1cc(C)nc(NS(=O)(=O)c2ccc(N)cc2)n1 [Sulfamethazine] | 102 | 104 | 104 | 112 | 94.6 | 104 | 105 | 119
19 | OC(CCN1CCCCC1)(c1ccccc1)C1CC2C=CC1C2 (configuration not stated) [Biperiden HCl] | 106 | 104 | 93.9 | 108 | 106 | 106 | 106 | 100
